This passage reports activity change, negative = inhibition results from PubChem BioAssay AID1259421 (Broad Institute, 2018).

Values joined by “and” are separate entries in the source; they are usually repeats but may differ in a detail not shown here. Equal values may be shown once. In all, about 6,400 compounds went through this assay and about 610 (9.5%) were called active. Cut-off read from the data, not from the text of the source: active = activity change below about -70%; inconclusive = no clear call, values can overlap the other calls; inactive = above that. The list comes from a sample in which actives are over-represented; it also holds similar structures and randomly drawn compounds. The source holds several records for some structures; these can differ, active in one and inactive in another. Where a SMILES comes first, the peptide text is derived from it.

This experiment can be described thus: Toxoplasma gondii ME49Luc growth in HeLa cells, luciferase, no IFN-y, primary screen (AID 1259421). Particulars: T. gondii ME49Luc in HeLa, 72 h, stronger effect = lower value, concentration not given here.
In the case of `C[C@@H]1CC[C@@]2(OC1)O[C@H]1C[C@H]3[C@@H]4CC=C5C[C@@H](O)CC[C@]5(C)[C@H]4CC[C@]3(C)[C@H]1[C@@H]2C`, the activity change, negative = inhibition is 6.17% (inactive).
Regarding `CN(CCc1ccc(Cl)c(Cl)c1)CC(O)COc1ccc(NS(C)(=O)=O)cc1` (stereo not given), the activity change, negative = inhibition is -4.31% (inactive) and -8.47% (inactive).
For `CCN(CC)CCNC(=O)c1c(C)[nH]c(/C=C2\C(=O)Nc3ccc(F)cc32)c1C`, the activity change, negative = inhibition was -75.8% (active).
Under `C#C[C@]1(O)CCC2C3CCc4cc(OC5CCCC5)ccc4C3CC[C@@]21C` (stereo not given in full) stands 33.4% (inactive); under `CCN(CC)CCOCCOC(=O)C(CC)(CC)c1ccccc1`, 22.3% (inactive).
Turning to `CC(C)[C@H](CO)Nc1nc(Nc2ccc(C(=O)O)c(Cl)c2)c2ncn(C(C)C)c2n1`, the activity change, negative = inhibition was 13% (inactive) and 1.51% (inactive).
`COC(=O)N1CCN(Cc2cccc(NC(=O)Nc3ccc(C)nc3)c2F)CC1`: the activity change, negative = inhibition was 9.25% (inactive).
For the compound `COc1ccccc1N1CCN(CCCCNC(=O)c2ccc(-c3ccc(C(C)=O)cc3)cc2)CC1`, the activity change, negative = inhibition was 7.26% (inactive).
The value for `CC(=O)c1cc2ccccc2oc1=O` was -2.07% (inactive); that for `Cn1c(=O)c2c(ncn2CCOC(=O)C(C)(C)Oc2ccc(Cl)cc2)n(C)c1=O` was 7.49% (inactive).
In the case of `CC(=O)Oc1ccc2c(c1C(C)C)CCC1C(C)(C)CCC[C@]21C` (stereo not given in full), the activity change, negative = inhibition is -4.41% (inactive).
For `NCC(=O)N[C@@H](CCC(N)=O)C(=O)O` (H-Gly-Gln-OH), the activity change, negative = inhibition was 6.58% (inactive).
For the compound `NC(N)=NC(=O)c1nc(Cl)c(N2CCCCCC2)nc1N`, the activity change, negative = inhibition is 3.26% (inactive).
Consider `O=C(O)C1[O][Sb]2([O][Sb]34[O]C(C(=O)O)C([O]3)C(C(O)CO)[O]4)[O]C(C(O)CO)C1[O]2` (stereo not given), for which the activity change, negative = inhibition is -75.8% (active).
With `C[C@@]1(C(=O)Nc2ccc(F)nc2)CCCN1c1nc(Nc2cc(C3CC3)[nH]n2)c2cccn2n1`, the activity change, negative = inhibition is -54.4% (inactive).
Under `CCCCCCn1c(=O)c2c(ncn2C)n(C)c1=O` stands 11.4% (inactive); under `COC(=O)C1=C(C)NC(C)=C(C(=O)NCCCN2CCC(c3ccccc3)(c3ccccc3)CC2)C1c1ccc([N+](=O)[O-])cc1` (stereo not given), -48.9% (inactive); under `C=C1C(=O)O[C@@H]2[C@H]3C(C)=CC[C@@]34O[C@@]4(C)CC[C@@H]12`, 18.9% (inactive).
With `N[C@@H](CC(=O)Nc1ccc(Oc2cc(F)c(F)cc2Br)cc1)C(=O)O`, the activity change, negative = inhibition was 7.4% (inactive).
`Nc1c[n+](N2CCOCC2)no1`: the activity change, negative = inhibition was 18.8% (inactive).
For `CS/C(N)=C(C#N)/C(C#N)=C(\N)SC`, the activity change, negative = inhibition was 1.99% (inactive) and 0.209% (inactive).
The value for `CC[C@H](NC(C)C)[C@H](O)c1ccc(O)c2[nH]c(=O)ccc12` was 3.71% (inactive); that for `COCCOc1ccc2c(c1)ncn2-c1ccc2cccc(N3CCC(N)CC3)c2n1` was -89.9% (active); that for `CNC1CCCN(c2c(F)cc3c(=O)c(C(=O)O)cn(C4CC4)c3c2OC)C1` (stereo not given) was 0.884% (inactive).
`O=C(N/N=C/c1ccc([N+](=O)[O-])o1)c1ccc(O)cc1`: the activity change, negative = inhibition was -85.5% (active).
Take `O=C(O)CN(CCN(CC(=O)O)CC(=O)O)CC(=O)O`: the activity change, negative = inhibition was 1.89% (inactive).
The value for `S=P(N1CC1)(N1CC1)N1CC1` was 7.66% (inactive); that for `OC[C@H]1O[C@H](O)C[C@@H](O)[C@@H]1O` was -36.7% (inactive); that for `Cc1cccc(-c2[nH]c(C(C)(C)C)nc2-c2ccc3nccnc3c2)n1` was -81% (active).
In the case of `O=c1cc[nH]c2cc(Cl)ccc12`, the activity change, negative = inhibition was 10.2% (inactive).
Take `Cc1ccc(/C=C2\C(=O)C3(C)CCC2C3(C)C)cc1` (stereo not given): the activity change, negative = inhibition is 2.27% (inactive).
On to `Cc1ccc(/C=C2/CNC/C(=C\c3ccc(C)cc3)C2=O)cc1`, for which the activity change, negative = inhibition was -85.7% (active).
As for `COc1ccc(-c2nc3ccc(C4=NNC(=O)CC4C)cc3[nH]2)cc1` (stereo not given), the activity change, negative = inhibition was 21.8% (inactive).
For `Nc1nc(=S)c2[nH]cnc2[nH]1`, the activity change, negative = inhibition was -77.5% (active).
As for `O=[N+]([O-])c1cc(Cl)ccc1S(=O)(=O)N1CCN(Cc2ccccc2)CC1`, the activity change, negative = inhibition was 26.6% (inactive).
Take `COc1ccc(-c2coc3cc(O)ccc3c2=O)c(O)c1O`: the activity change, negative = inhibition is 2.93% (inactive).
Turning to `CCC1(O)CC2CN(CCc3c([nH]c4ccccc34)C(C(=O)OC)(c3cc4c(cc3OC)N(C)C3C(O)(C(=O)OC)C(C(=O)OC)C5(CC)C=CCN6CCC43C65)C2)C1` (stereo not given), the activity change, negative = inhibition was -82.9% (active).
`COc1cc(N2CCC(N3CCN(C)CC3)CC2)ccc1Nc1ncnc(Nc2ccccc2S(=O)(=O)C(C)C)n1`: the activity change, negative = inhibition was -35.3% (inactive).
Consider `COc1cc2ncnc(Nc3ccc(F)c(Cl)c3)c2cc1OCCCN1CCOCC1`, for which the activity change, negative = inhibition is 15.9% (inactive).
On to `NC(=O)c1ccc[n+]([C@@H]2O[C@H](COP(=O)(O)OP(=O)(O)OC[C@H]3O[C@@H](n4cnc5c(N)ncnc54)[C@H](O)[C@@H]3O)[C@@H](O)[C@H]2O)c1`, for which the activity change, negative = inhibition is -1.89% (inactive).
Turning to `C=CCN1CCc2nc(N)sc2CC1`, the activity change, negative = inhibition is 0.82% (inactive).
The value for `CNC(=O)c1ccccc1Nc1nc(Nc2ccc3c(c2OC)CCC[C@H](N2CCN(CCO)CC2)C3)ncc1Cl` was -74.8% (active); that for `Nc1nc(=S)c2ncn([C@@H]3O[C@H](CO)[C@@H](O)[C@H]3O)c2[nH]1` was -79.5% (active).
Under `CNC(=O)c1ccccc1Nc1nc(Nc2ccc(N3CCOCC3)cc2OC)ncc1Cl` stands -73.7% (active) and -87.3% (active); under `O=c1c(-c2cc(O)c(O)c(O)c2)coc2cc(O)c(O)c(O)c12`, 8.75% (inactive).
Turning to `COc1cc(O)c(C)c(O)c1`, the activity change, negative = inhibition was 11% (inactive).
Under `COc1nc2ccc(Br)cc2cc1[C@@H](c1ccccc1)[C@@](O)(CCN(C)C)c1cccc2ccccc12` stands 48% (inactive).
For `O=C(O[C@@H]1Cc2c(O)cc(O)cc2O[C@@H]1c1ccc(O)c(O)c1)c1cc(O)c(O)c(O)c1`, the activity change, negative = inhibition is -0.0246% (inactive).
For the compound `CO[C@H]1C=CO[C@@]2(C)Oc3c(C)c(O)c4c(O)c(c5c(c4c3C2=O)NC2(CCN(CC(C)C)CC2)N=5)=NC(=O)/C(C)=C\C=C/[C@H](C)[C@H](O)[C@@H](C)[C@@H](O)[C@@H](C)[C@H](OC(C)=O)[C@@H]1C`, the activity change, negative = inhibition is -31.1% (inactive).
`NS(=O)(=O)c1ccc(N=Cc2c(O)[nH]c3ccccc23)cc1`: the activity change, negative = inhibition is 13.4% (inactive).
Regarding `CC(C)(C)[C@@]1(O)CCN2C[C@@H]3c4ccccc4CCc4cccc(c43)[C@H]2C1`, the activity change, negative = inhibition was 13.9% (inactive).
Under `N#C/C(=C\c1ccc(O)c(O)c1)C(=O)Nc1ccccc1` stands 10% (inactive) and 2.22% (inactive); under `C[C@H](NC(=O)c1sccc1OCc1ccc(Cl)cc1)c1ccccc1`, 28.7% (inactive); under `CCCCCS(=O)(=O)CCCCCCCCCCn1c(-c2ccc(O)cc2)c(C)c2cc(O)ccc21`, -63.6% (inactive) and -77.2% (active).
For the compound `CC/C(=C(\c1ccccc1)c1ccc(OCCN(C)C)cc1)c1ccccc1`, the activity change, negative = inhibition is 13.1% (inactive) and -14.7% (inactive) and -6.44% (inactive).
`CCCCC(=O)N(Cc1ccc(-c2ccccc2-c2nn[nH]n2)cc1)[C@H](C(=O)O)C(C)C`: the activity change, negative = inhibition is -0.624% (inactive) and 4.63% (inactive).
Consider `CC(=O)O[C@]1(C(C)=O)CCC2C3C[C@H](C)C4=CC(=O)CC[C@]4(C)C3CC[C@@]21C` (stereo not given in full), for which the activity change, negative = inhibition is 15% (inactive).
The value for `O[C@H]([C@H](O)[C@@H]1CO1)[C@H]1CO1` was 5.39% (inactive); that for `CCCCCCOC(=O)/N=C(/N)c1ccc(NCc2nc3cc(C(=O)N(CCC(=O)OCC)c4ccccn4)ccc3n2C)cc1` was 13.2% (inactive); that for `NCCCCCCNS(=O)(=O)c1cccc2ccccc12` was 3.17% (inactive).
Take `COc1ccc2nc(S(=O)Cc3ncc(C)c(OC)c3C)[nH]c2c1` (stereo not given): the activity change, negative = inhibition is 29.5% (inactive) and 32.8% (inactive) and 15.1% (inactive).
Regarding `O=C1[C@@H](Cc2ccc(O)cc2)N2C(=O)CCN(C(=O)NCc3ccccc3)[C@H]2CN1Cc1cccc2ccccc12`, the activity change, negative = inhibition is 1.58% (inactive).
Consider `COc1ccc2c(c1OC)C(=O)O[C@@H]2C1c2c(cc3c(c2OC)OCO3)CCN1C` (stereo not given in full), for which the activity change, negative = inhibition is 8.49% (inactive).
On to `C[N+](C)(C)[C@@H](Cc1c[nH]c(=S)[nH]1)C(=O)O`, for which the activity change, negative = inhibition is 3.37% (inactive).
`COc1cc([C@@H]2c3cc4c(cc3[C@H](O)[C@H]3COC(=O)[C@H]23)OCO4)cc(OC)c1OC`: the activity change, negative = inhibition was -64.9% (inactive).
Consider `CCCCCCCCCCCCCCCCCCOC[C@H](COP(=O)(O)OCC[N+](C)(C)C)OC`, for which the activity change, negative = inhibition is 5.04% (inactive).
For `[O-][NH2+]c1ccc(O)c2ncccc12`, the activity change, negative = inhibition was -71.9% (active) and -84.8% (active).
`CCCCC[C@H](O)/C=C/C=C\C/C=C\C/C=C\CCCC(=O)O`: the activity change, negative = inhibition is -37.7% (inactive).
Under `C[C@]12C[C@H](O)[C@H]3[C@@H](CCC4=CC(=O)CC[C@@]43C)[C@@H]1CC[C@@H]2C(=O)CO` stands 1.69% (inactive); under `OCCN1CCN(CC/C=C2/c3ccccc3Sc3ccc(Cl)cc32)CC1`, -82.3% (active).
